# PubChem BioAssay (EPA / NIEHS)
# “And” between values parts separate entries of the source, which are not always exact repeats. Equal entries are not always repeated. Inconclusive results are not listed. The source made the active and inactive calls. Rule for the calls: active = hit-call score of the fitted dose curve at least 0.9, where 1 is the maximum; inconclusive = response in the unintended direction; inactive = score below 0.9.
# Target: Estrogen receptor (Homo sapiens) + Estrogen receptor beta (Homo sapiens) (UniProt P03372+Q92731)
# Sequence (P03372 whole entry, looked up): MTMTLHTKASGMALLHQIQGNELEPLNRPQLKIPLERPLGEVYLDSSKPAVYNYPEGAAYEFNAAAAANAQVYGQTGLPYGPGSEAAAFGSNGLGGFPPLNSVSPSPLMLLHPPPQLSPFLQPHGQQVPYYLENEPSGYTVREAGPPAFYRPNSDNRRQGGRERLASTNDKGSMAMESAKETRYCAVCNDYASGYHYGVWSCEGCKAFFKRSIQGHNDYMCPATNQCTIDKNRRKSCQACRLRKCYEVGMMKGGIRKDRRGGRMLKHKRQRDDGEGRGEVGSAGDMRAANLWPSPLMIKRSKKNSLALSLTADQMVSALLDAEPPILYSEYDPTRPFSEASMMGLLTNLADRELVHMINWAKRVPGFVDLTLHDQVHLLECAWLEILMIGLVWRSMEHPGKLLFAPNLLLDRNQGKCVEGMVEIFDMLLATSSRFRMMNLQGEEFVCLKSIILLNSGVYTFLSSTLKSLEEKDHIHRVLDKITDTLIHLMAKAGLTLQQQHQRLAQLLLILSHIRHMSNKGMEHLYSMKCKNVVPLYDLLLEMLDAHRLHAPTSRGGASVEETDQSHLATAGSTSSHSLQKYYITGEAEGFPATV
# Sequence (Q92731 whole entry, looked up): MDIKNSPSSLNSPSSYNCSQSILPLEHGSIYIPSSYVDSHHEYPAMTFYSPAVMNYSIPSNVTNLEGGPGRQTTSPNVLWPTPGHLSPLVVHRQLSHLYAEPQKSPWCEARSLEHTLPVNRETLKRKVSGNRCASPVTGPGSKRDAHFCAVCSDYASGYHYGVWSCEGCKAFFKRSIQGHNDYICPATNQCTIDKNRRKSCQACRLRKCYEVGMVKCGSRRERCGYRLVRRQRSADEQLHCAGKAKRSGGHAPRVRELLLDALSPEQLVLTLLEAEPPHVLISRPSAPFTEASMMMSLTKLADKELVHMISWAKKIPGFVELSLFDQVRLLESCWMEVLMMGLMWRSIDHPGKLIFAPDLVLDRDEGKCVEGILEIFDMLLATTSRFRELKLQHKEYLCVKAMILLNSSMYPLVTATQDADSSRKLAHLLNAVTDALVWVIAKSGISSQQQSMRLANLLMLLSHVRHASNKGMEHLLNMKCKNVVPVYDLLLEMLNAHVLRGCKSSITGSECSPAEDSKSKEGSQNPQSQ
# Assay: OT_ER_ERaERb_0480: Odyssey Thera (OT) 8-hour HEK293T Protein-Complementation Assay for Estrogen Receptor-alpha/-beta Heterodimer (AID 2283352)
# Summary of the method: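 Increase in mean fluorescence intensity, measured by laser scanning plate cytometry, reported ER-alpha/ER-beta LBD complementation in HEK293T cells after 8 h chemical exposure. DMSO served as baseline; basal signal is low, punctate and cytoplasmic.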
SMILES,outcome,AC50
C=CC1(C)OC(=O)N(c2cc(Cl)cc(Cl)c2)C1=O (centres undefined),inactive,
COc1cnc(OC)n2nc(NS(=O)(=O)c3c(OCC(F)F)cccc3C(F)(F)F)nc12,inactive,
CCNc1nc(Cl)nc(NC(C)C)n1,inactive,
CCCCOC(=O)c1ccccc1C(=O)OCCCC,,33.1 µM (active) and 25.9 µM (active) and 23.5 µM (active)

# Target: Androgen Receptor/SRC-1 Co-activator, AR (gene 367) (UniProt P10275)
# Sequence (P10275 whole entry, looked up): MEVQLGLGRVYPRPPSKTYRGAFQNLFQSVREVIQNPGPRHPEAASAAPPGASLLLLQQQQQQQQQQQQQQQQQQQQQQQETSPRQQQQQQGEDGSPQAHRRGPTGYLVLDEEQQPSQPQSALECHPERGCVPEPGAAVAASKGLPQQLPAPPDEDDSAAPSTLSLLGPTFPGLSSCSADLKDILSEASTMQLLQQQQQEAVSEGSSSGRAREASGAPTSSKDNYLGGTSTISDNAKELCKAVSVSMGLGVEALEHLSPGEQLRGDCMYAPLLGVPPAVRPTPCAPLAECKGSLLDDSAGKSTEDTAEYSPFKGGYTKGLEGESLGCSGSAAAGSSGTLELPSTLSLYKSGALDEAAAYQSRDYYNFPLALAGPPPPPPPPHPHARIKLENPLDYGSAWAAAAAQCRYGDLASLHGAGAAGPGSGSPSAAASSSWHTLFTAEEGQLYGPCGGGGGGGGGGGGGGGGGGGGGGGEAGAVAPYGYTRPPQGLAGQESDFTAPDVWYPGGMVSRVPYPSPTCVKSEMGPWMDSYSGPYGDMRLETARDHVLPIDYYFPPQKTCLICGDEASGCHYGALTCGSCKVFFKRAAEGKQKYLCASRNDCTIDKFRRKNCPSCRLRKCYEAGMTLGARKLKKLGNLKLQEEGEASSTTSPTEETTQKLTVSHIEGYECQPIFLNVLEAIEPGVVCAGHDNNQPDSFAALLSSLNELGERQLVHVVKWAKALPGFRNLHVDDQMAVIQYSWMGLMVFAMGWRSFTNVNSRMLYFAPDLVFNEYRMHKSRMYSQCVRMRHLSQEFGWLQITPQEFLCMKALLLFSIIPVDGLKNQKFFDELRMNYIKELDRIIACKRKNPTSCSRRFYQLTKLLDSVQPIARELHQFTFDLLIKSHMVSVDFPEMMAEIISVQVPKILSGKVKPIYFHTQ
# Assay: OT_AR_ARSRC1_0960: Odyssey Thera (OT) 16-hour HEK293T Protein-Complementation Assay for Androgen Receptor/SRC-1 Co-activator (AID 2283353);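 note: actives raise the signal above DMSO so potency reflects increased AR and SRC-1 complex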
# Summary of the method: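 Endpoint is gain-of-signal N/C fluorescence ratio in the 488 nm channel versus DMSO, from at least 400 cells per image, measured 16 h post-dosing. Cells: HEK293T stably carrying split-Venus AR/SRC-1 complementation constructs.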
SMILES,outcome,AC50
CCOC(=O)CC(SP(=S)(OC)OC)C(=O)OCC (centres undefined),inactive,
N#Cc1nn(-c2c(Cl)cc(C(F)(F)F)cc2Cl)c(N)c1S(=O)C(F)(F)F (centres undefined),,22.7 µM (active)
CS/C(C)=N/OC(=O)N(C)SN(C)C(=O)O/N=C(\C)SC,,78.2 µM (active)
CO/C=C(/C(=O)OC)c1ccccc1Oc1cc(Oc2ccccc2C#N)ncn1,inactive,
O=C(Nc1ccccc1)Nc1ccnc(Cl)c1,inactive,
CN(C)C(=S)SSC(=S)N(C)C,,26.2 µM (active)
N#Cc1cc(Br)c(O)c(Br)c1,inactive,
CCON=C(CC)C1=C(O)CC(c2c(C)cc(C)cc2C)CC1=O (centres undefined),inactive,
Cc1cc(Cl)ccc1OCC(=O)O,inactive,
CCCC1COC(Cn2cncn2)(c2ccc(Cl)cc2Cl)O1 (centres undefined),,34.3 µM (active)
